This passage reports inhibition results from PubChem BioAssay AID720530 (The Scripps Research Institute Molecular Screening Center, 2013).

Screen size: about 1,000 compounds; about 260 (26%) were called active. The list is a sample of the results. Unmarked numbers belong to inactive results. No stated cut-off is given here; in the data, active means inhibition above about 21%; inactive means the rest.

The target of the assay is E3 ubiquitin-protein ligase UHRF1 (Homo sapiens) (UniProt Q96T88). The assay is described as follows: UHRF1 methylated DNA binding inhibitors, counter-screen for MBD2 inhibitor project, biochemical, TR-FRET, human UHRF1 (AID 720530).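 Further: UHRF1 SRA domain binding a labeled hemimethylated CpG hairpin DNA; 0% = vehicle only and 100% = reference inhibitor with vehicle.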 The following applies: UHRF1 binding to methylated oligonucleotide, at 4.4 µM, active compounds read high.
Chain of E3 ubiquitin-protein ligase UHRF1 (Homo sapiens) (Q96T88 whole entry, looked up, the tested form may be a part): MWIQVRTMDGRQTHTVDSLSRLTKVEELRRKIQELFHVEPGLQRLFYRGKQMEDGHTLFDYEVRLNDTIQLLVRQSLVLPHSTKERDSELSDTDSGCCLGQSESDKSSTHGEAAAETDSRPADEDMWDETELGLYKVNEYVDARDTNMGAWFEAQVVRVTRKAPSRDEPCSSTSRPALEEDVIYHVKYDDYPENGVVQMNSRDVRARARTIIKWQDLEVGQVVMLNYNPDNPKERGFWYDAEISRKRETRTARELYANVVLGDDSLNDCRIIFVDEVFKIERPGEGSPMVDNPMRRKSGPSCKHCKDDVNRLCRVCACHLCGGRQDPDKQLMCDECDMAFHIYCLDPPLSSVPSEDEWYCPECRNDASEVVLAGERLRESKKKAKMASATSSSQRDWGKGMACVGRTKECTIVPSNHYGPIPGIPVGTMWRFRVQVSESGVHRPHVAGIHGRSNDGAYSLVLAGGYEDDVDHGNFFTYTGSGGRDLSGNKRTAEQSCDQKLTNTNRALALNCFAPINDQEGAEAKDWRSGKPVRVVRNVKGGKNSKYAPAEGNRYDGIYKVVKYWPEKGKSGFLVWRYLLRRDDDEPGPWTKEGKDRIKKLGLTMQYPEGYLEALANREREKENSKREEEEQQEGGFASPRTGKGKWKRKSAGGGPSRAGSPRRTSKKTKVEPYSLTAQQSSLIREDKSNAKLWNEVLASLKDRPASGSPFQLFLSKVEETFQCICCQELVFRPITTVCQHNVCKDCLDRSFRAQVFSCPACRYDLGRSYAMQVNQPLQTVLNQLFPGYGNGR
On to `COC(=O)c1c(NC(=O)c2ccc(S(=O)(=O)N3CCOCC3)cc2)sc2c1CCN(C(C)C)C2`, for which the inhibition is 29.1% (active).
Turning to `COc1ccc(COC[C@H](CC(C)C)N2CCN(C(=O)c3cccc(C(F)(F)F)c3)CCC2=O)cc1`, the inhibition was 8.9%.
As for `CCOc1cc(-c2noc(CCCC(=O)NC3CCCCC3)n2)ccc1OC`, the inhibition is 4.27%.
Take `COc1ccccc1C(=O)NNC(=O)CCN1C(=O)/C(=C\c2ccccc2)SC1=S`: the inhibition was 7.6%.
With `CC(=O)c1ccccc1NC(=O)COC(=O)C1COc2ccccc2O1` (stereo not given), the inhibition was 2.18%.
As to `Cc1ccc(-c2ccnc3nc(Sc4ncc(C(F)(F)F)cc4Cl)nn23)cc1`, the inhibition was 8.79%.
Take `Cc1ccc(C(=O)Nc2ccc3c(c2)OCO3)cc1S(=O)(=O)N1CCCCC1`: the inhibition was 4.99%.
The figure for `CN(C)CCNC(=O)c1ccc(Cl)c2cc3ccccc3nc12` is 39.7% (active).
Regarding `Nc1ccccc1C(=O)NC1CCCCNC1=O` (stereo not given), the inhibition is 4.32%.
Take `O=C(CC1CCCCC1)Nc1c2c(nn1-c1ccc(F)cc1)CS(=O)(=O)C2`: the inhibition was 5.19%.
In the case of `O=C(c1n[nH]c2c1CCC2)N1CCCC(Nc2cccc(F)c2)C1` (stereo not given), the inhibition was 6.16%.
`COc1nc(N(C)C)nc(N2CC(=O)N(CCNS(=O)(=O)c3ccc(C)cc3)C2=N)n1`: the inhibition was 6.8%.
Take `c1ccc2cc3c(NCCN4CCOCC4)ccnc3cc2c1`: the inhibition is 21.8% (active).
In the case of `CCOC(=O)C1C(=O)OC2(CCCC2)C1C(=O)OCC` (stereo not given), the inhibition is 1.98%.
With `COC(=O)c1cccc(NC(=O)c2cccc(N3C(=O)CCC3=O)c2)c1`, the inhibition was 6.97%.
Under `CN(C)[C@@H]1C(=O)C(C(N)=O)=C(O)[C@@]2(O)C(=O)C3=C(O)c4c(O)ccc(Cl)c4[C@@H](O)[C@H]3C[C@@H]12` stands 12.2%; under `COC(=O)c1ccc(CSc2nncn2N)cc1`, 9.29%; under `Cc1cccc(CN2CCN(C3CN(Cc4cn(Cc5cc(C)cc(C)c5)nn4)S(=O)(=O)C3)CC2)c1` (stereo not given), 9.39%.
Take `Brc1ccc(-c2n(-c3ccccn3)c3ccccc3[n+]2-c2ccccn2)cc1`: the inhibition was 22.7% (active).
As for `COc1ccc2c(c1)c(=Cc1ccc(N(C)C)cc1)c1cc(-c3ccccc3)[n+](C)n12`, the inhibition was 83.9% (active).
On to `COC(=O)c1ccc2nc(-c3cccc(Br)c3)c(Cc3ccc(OC)cc3C)n2c1`, for which the inhibition was 12.2%.
With `CCOc1ccc(N(CC(=O)NCCOc2ccccc2OC)S(=O)(=O)c2ccccc2)cc1`, the inhibition was 11%.
Take `CNC(=O)C[C@H]1C(=O)N(c2ccc(OC)cc2)C[C@@H]1Cc1ccccc1`: the inhibition was 5.54%.
For the compound `C=CCN(C(=O)[C@@H](CCCC)[C@@H](O)c1ccc(Cl)cc1)c1ccccc1`, the inhibition was 6.35%.
`Cc1ccccc1NC(=O)CN1C(=O)N/C(=C\c2cccn2-c2cccc(C(=O)O)c2)C1=O`: the inhibition is 56.5% (active).
As for `CCOC(=O)c1ccc(-n2c(CCC(=O)O)ccc2-c2ccccc2)cc1`, the inhibition is 7.24%.
Consider `CCOc1cc(N2CCOCC2)c(OCC)cc1NC(=O)c1cc(C)nc2ccccc12`, for which the inhibition was 7.08%.
As for `Cc1ccc(C)c(NC(=O)c2ccc(OC(=O)c3ccco3)cc2)c1`, the inhibition is 8.96%.
With `CN(C(=O)COC(=O)c1cc(-c2ccco2)nc2ccccc12)C1CCS(=O)(=O)C1` (stereo not given), the inhibition is 35.3% (active).
With `COC(=O)[C@]12C[C@H](CC(=O)NCCC(C)C)C(=O)N(CCc3ccc(OC)c(OC)c3)C1=C[C@H](C(C)(C)C)O[C@@H]2C`, the inhibition was 7.24%.
Under `O=c1ccc2c(-c3ccccc3S(=O)(=O)O)c3ccc(O)c(O)c3oc-2c1O` stands 73.8% (active); under `COC(=O)c1cn(C)c2ccc(S(=O)(=O)N3CC(C)CC(C)C3)cc2c1=O` (stereo not given), 14.2%; under `CCOc1ccc(-n2c(SCC(=O)Nc3ccc(OC)cc3)nc3sc4c(c3c2=O)CCN(C)C4)cc1`, 6.75%.
For the compound `COc1ccc(CNC(=O)c2c[nH]c3c(OC)cc(OC)cc3c2=O)cc1`, the inhibition is 5.78%.
Consider `Cc1c(NS(=O)(=O)c2cc(C(=O)NCCc3ccc(F)cc3)cc(Cl)c2Cl)c(=O)n(-c2ccccc2)n1C`, for which the inhibition is 3.95%.
As to `CCOc1ccc(S(=O)(=O)N2CCC(c3ccccc3)CC2)cc1C(=O)O`, the inhibition is 0.13%.
For the compound `CCOC(=O)c1sc(NC(=O)CCN2CCOCC2)c(C(=O)OCC)c1C`, the inhibition was -14.4%.
`COc1ccc(OCc2cc(C(=O)NCC3(C)COC3)no2)c(Cl)c1`: the inhibition is 2.8%.
The figure for `Cc1c(C=O)n(C)n(-c2ccccc2)c1=O` is 0.66%.
Regarding `CCOc1ccc(NC(=O)c2cc(C)nc3ccccc23)cc1`, the inhibition is 3.69%.
In the case of `C=CC1=C(C(=O)O)N2C(=O)[C@@H](NC(=O)/C(=N\OCC(=O)O)c3csc(N)n3)[C@H]2SC1`, the inhibition is 106% (active).
The figure for `CCN(CC)CCOc1ccc2c(c1)C(=NNC(=O)c1ccccn1)c1cc(OCCN(CC)CC)ccc1-2` is 108% (active); for `COC(=O)c1ccc2nc(C3CCCCC3)c(Cc3cccc(F)c3)n2c1` it is 5.68%; for `CCOC(=O)CCP(=O)(O)C(O)(c1ccccc1)c1ccccc1` it is 4.07%.
Turning to `Cc1cc(C)c2nc3nc(C)cc(C)c3c(N)c2c1`, the inhibition was 46.3% (active).
On to `C=CCn1c(=S)[nH]c2scc(-c3ccco3)c2c1=O`, for which the inhibition was 47.7% (active).
On to `C=CCN1C(=O)c2ccc(C(=O)N3CCC(C(=O)OCC)CC3)cc2C1=O`, for which the inhibition is 4.16%.
In the case of `COc1ccc(-n2cc(-c3ccccc3)c3c(=S)nc[nH]c32)cc1`, the inhibition was -1.36%.
In the case of `CO/N=C(/CS(=O)(=O)c1ccc(Br)cc1)c1ccc(OC)cc1`, the inhibition is 5.83%.
On to `Cc1cccc(NC(=O)C[C@H]2CC[C@H]3[C@@H](COc4ccc(NC(=O)Nc5ccccc5)cc4C(=O)N3C)O2)c1`, for which the inhibition was 0.48%.
For the compound `C=C1c2c(Cl)ccc(O)c2C(O)=C2C(=O)[C@]3(O)C(O)=C(C(N)=O)C(=O)[C@@H](N(C)C)[C@@H]3[C@@H](O)C12` (stereo not given in full), the inhibition is 19.2%.
Turning to `COc1ccc2[nH]c3c(C)c4cc[n+](C)cc4c(C)c3c2c1`, the inhibition is 94.4% (active).
As for `Cc1ccc(Cc2cnc(N)s2)o1`, the inhibition is 7.64%.
`CC(C)Oc1ccc(C2NC(=O)NC2=O)cc1` (stereo not given): the inhibition was 6.8%.
As for `CC(C)c1nc(CNC(=O)CC2C(=O)NCCN2Cc2cccc(F)c2F)cs1` (stereo not given), the inhibition was 9.89%.
